Measured values as given in PubChem BioAssay AID1159580 (chemical genetic matrix, 2015).
“And” between values parts separate entries of the source, which are not always exact repeats. Identical values can stand only once. Screen size: about 5,500 compounds; about 2,000 (36%) were called active. Roughly 18% stayed inconclusive and do not appear here. Cut-off read from the data, not from the text of the source: active = normalized growth mostly below about 0.91 (no sharp cut-off); inconclusive = no clear call, values can overlap the other calls; inactive = mostly above about 0.92. This is one part of the list.

Test: chemical genetic growth profiling, strain panel (AID 1159580);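 note: tested at 20 µM; growth read once vehicle control cultures reached saturation at 30 °C; 1 = growth at the plate median or of vehicle wells; lower values mean less growth of the strain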
Conditions: growth OD

Measured: normalized growth

Clc1ccc2c(c1)C(N1CCNCC1)=Nc1ccccc1O2
inactive: S. cerevisiae deletion strains, locus YKL068W, active compounds read low 0.996 | S. cerevisiae deletion strains, locus YKL085W, strain MDH1 (second series), active compounds read low 1.01 | S. cerevisiae deletion strains, locus YKL085W, strain MDH1, active compounds read low 1.01 | S. cerevisiae deletion strains, locus YKL160W, strain elf1, active compounds read low 1.01 | S. cerevisiae deletion strains, locus YKL190W, strain CNB1, active compounds read low 0.996 | S. cerevisiae deletion strains, locus YKR001C, strain vps1, active compounds read low 1.03 | S. cerevisiae deletion strains, locus YKR026C, strain gcn3, active compounds read low 0.983 | S. cerevisiae deletion strains, locus YKR091W, strain srl3, active compounds read low 0.989 | S. cerevisiae deletion strains, locus YLL001W, strain dnm1, active compounds read low 0.987 | S. cerevisiae deletion strains, locus YLL026W, active compounds read low 1 | S. cerevisiae deletion strains, locus YLL041C, strain sdh2, active compounds read low 1 | S. cerevisiae deletion strains, locus YLR027C, strain aat2, active compounds read low 0.986 | S. cerevisiae deletion strains, locus YLR039C, strain RIC1, active compounds read low 1.32 | S. cerevisiae deletion strains, locus YLR058C, strain SHM2, active compounds read low 0.979 | S. cerevisiae deletion strains, locus YLR102C, strain apc9, active compounds read low 0.993 | S. cerevisiae deletion strains, locus YLR113W, strain HOG1, active compounds read low 1.02 | S. cerevisiae deletion strains, locus YLR221C, strain rsa3, active compounds read low 0.985 | S. cerevisiae deletion strains, locus YLR258W, strain gsy2, active compounds read low 0.991 | S. cerevisiae deletion strains, locus YLR262C, strain YPT6 (second series), active compounds read low 1.04 | S. cerevisiae deletion strains, locus YLR262C, strain YPT6, active compounds read low 1.38 | S. cerevisiae deletion strains, locus YLR268W, strain sec22, active compounds read low 1.08 | S. cerevisiae deletion strains, locus YLR320W, strain mms22, active compounds read low 0.967 | S. cerevisiae deletion strains, locus YLR330W, strain CHS5, active compounds read low 0.988 | S. cerevisiae deletion strains, locus YLR342W, strain FKS1 (second series), active compounds read low 0.901 | S. cerevisiae deletion strains, locus YLR342W, strain FKS1, active compounds read low 0.955 | S. cerevisiae deletion strains, locus YLR357W, strain rsc2, active compounds read low 0.97 | S. cerevisiae deletion strains, locus YLR370C, strain arc18, active compounds read low 0.993 | S. cerevisiae deletion strains, locus YLR371W, strain rom2, active compounds read low 0.968 | S. cerevisiae deletion strains, locus YLR384C, strain iki3, active compounds read low 0.977 | S. cerevisiae deletion strains, locus YLR418C, strain cdc73, active compounds read low 0.981 | S. cerevisiae deletion strains, locus YML016C, strain PPZ1, active compounds read low 0.981 | S. cerevisiae deletion strains, locus YML032C, strain rad52, active compounds read low 1.01 | S. cerevisiae deletion strains, locus YML120C, strain ndi1, active compounds read low 1.01 | S. cerevisiae deletion strains, locus YML124C, strain tub3, active compounds read low 0.979 | S. cerevisiae deletion strains, locus YMR058W, strain fet3, active compounds read low 0.981 | S. cerevisiae deletion strains, locus YMR078C, strain ctf18, active compounds read low 0.983 | S. cerevisiae deletion strains, locus YMR125W, strain sto1, active compounds read low 0.928 | S. cerevisiae deletion strains, locus YMR129W, active compounds read low 1.01 | S. cerevisiae deletion strains, locus YMR205C, strain PFK2, active compounds read low 0.998 | S. cerevisiae deletion strains, locus YMR223W, strain ubp8, active compounds read low 0.962 | S. cerevisiae deletion strains, locus YMR263W, strain SAP30, active compounds read low 0.979 | S. cerevisiae deletion strains, locus YMR307W, strain GAS1, active compounds read low 1.15 | S. cerevisiae deletion strains, locus YNL067W, strain RPL9B, active compounds read low 1.01 | S. cerevisiae deletion strains, locus YNL071W, strain lat1, active compounds read low 0.972 | S. cerevisiae deletion strains, locus YNL128W, strain TEP1, active compounds read low 0.975 | S. cerevisiae deletion strains, locus YNL153C, strain GIM3, active compounds read low 1.01 | S. cerevisiae deletion strains, locus YNL175C, strain NOP13, active compounds read low 1 | S. cerevisiae deletion strains, locus YNL183C, strain NPR1, active compounds read low 0.966 | S. cerevisiae deletion strains, locus YNL197C, strain WHI3, active compounds read low 1.01 | S. cerevisiae deletion strains, locus YNL209W, strain ssb2, active compounds read low 0.991 | S. cerevisiae deletion strains, locus YNL224C, strain SQS1, active compounds read low 1.02 | S. cerevisiae deletion strains, locus YNL233W, strain BNI4, active compounds read low 1 | S. cerevisiae deletion strains, locus YNL248C, strain rpa49, active compounds read low 0.998 | S. cerevisiae deletion strains, locus YNL250W, strain rad50, active compounds read low 0.981 | S. cerevisiae deletion strains, locus YNL271C, strain bni1, active compounds read low 0.994 | S. cerevisiae deletion strains, locus YNL298W, strain CLA4, active compounds read low 0.97 | S. cerevisiae deletion strains, locus YNL307C, strain MCK1, active compounds read low 0.983 | S. cerevisiae deletion strains, locus YNL322C, strain KRE1 (second series), active compounds read low 0.986 | S. cerevisiae deletion strains, locus YNL322C, strain KRE1, active compounds read low 0.99 and 0.992 | S. cerevisiae deletion strains, locus YNR049C, strain mso1, active compounds read low 0.995 | S. cerevisiae deletion strains, locus YNR052C, strain pop2, active compounds read low 0.97 | S. cerevisiae deletion strains, locus YOL006C, strain TOP1, active compounds read low 1.06 | S. cerevisiae deletion strains, locus YOL012C, strain htz1 1.29 | S. cerevisiae deletion strains, locus YOL147C, strain pex11, active compounds read low 1 | S. cerevisiae deletion strains, locus YOR001W, strain rrp6, active compounds read low 0.937 | S. cerevisiae deletion strains, locus YOR061W, strain CKA2, active compounds read low 0.969 | S. cerevisiae deletion strains, locus YOR069W, strain VPS5, active compounds read low 0.991 | S. cerevisiae deletion strains, locus YOR070C, strain gyp1, active compounds read low 1 | S. cerevisiae deletion strains, locus YOR080W, strain dia2, active compounds read low 0.989 | S. cerevisiae deletion strains, locus YOR083W, strain WHI5, active compounds read low 0.937 | S. cerevisiae deletion strains, locus YOR106W, strain vam3, active compounds read low 0.953 | S. cerevisiae deletion strains, locus YOR136W, strain idh2, active compounds read low 0.975 | S. cerevisiae deletion strains, locus YOR144C, strain elg1, active compounds read low 0.99 | S. cerevisiae deletion strains, locus YOR184W, strain ser1, active compounds read low 1.01 | S. cerevisiae deletion strains, locus YOR231W, strain MKK1, active compounds read low 1.02 | S. cerevisiae deletion strains, locus YOR265W, strain rbl2, active compounds read low 0.992 | S. cerevisiae deletion strains, locus YOR270C, strain vph1, active compounds read low 0.818 | S. cerevisiae deletion strains, locus YOR290C, strain snf2, active compounds read low 0.948 | S. cerevisiae deletion strains, locus YOR316C, strain cot1, active compounds read low 0.987 | S. cerevisiae deletion strains, locus YPL051W, strain arl3, active compounds read low 0.987 | S. cerevisiae deletion strains, locus YPL055C, strain LGE1, active compounds read low 0.989 | S. cerevisiae deletion strains, locus YPL078C, strain atp4, active compounds read low 0.991 | S. cerevisiae deletion strains, locus YPL106C, strain sse1, active compounds read low 0.966 | S. cerevisiae deletion strains, locus YPL240C, strain hsp82, active compounds read low 0.978 | S. cerevisiae deletion strains, locus YPL241C, strain CIN2, active compounds read low 1 and 0.992 | S. cerevisiae deletion strains, locus YPL256C, strain CLN2, active compounds read low 1.03 | S. cerevisiae deletion strains, locus YPR119W, strain clb2, active compounds read low 0.994 | S. cerevisiae deletion strains, locus YPR141C, strain kar3, active compounds read low 0.956 | S. cerevisiae deletion strains, locus YPR163C, strain tif3, active compounds read low 0.986 | S. cerevisiae deletion strains, locus YPR167C, strain met16, active compounds read low 0.988 | S. cerevisiae deletion strains, strain wtn01, active compounds read low 0.991 | S. cerevisiae strains, strain wild type, active compounds read low 0.977
active: S. cerevisiae deletion strains, locus YMR231W, strain pep5, active compounds read low 0.487 | S. cerevisiae deletion strains, locus YOR083W, strain WHI5 (second series), active compounds read low 1.13 [resistant]
